Screens deposited in PubChem BioAssay by National Center for Advancing Translational Sciences (NCATS).
This is a sample that favours compounds with a hit; in the whole collection about 15% have one here.
SARS PLP yeast = qHTS of Yeast-based Assay for SARS-CoV PLP. S. cerevisiae expressing SARS-CoV PLpro, growth rescue. Potency, µM (highest dose often 32.9 µM), for the others: at the highest dose activity, positive = growth rescue, actives largely listed as activators. 0.19% of 330,000 active; calls by dose curve; note: potency is the fitted concentration of half-maximal effect; 0% is about no effect; nearly all actives have a fitted effect of over 55% in size
HCMV antiviral = qHTS Assay for inhibitors of the human cytomegalovirus (HCMV) | HFF cells, HCMV-luciferase reporter, 72 h; stronger effect = lower value | activity change, negative = inhibition, % at 57.5 µM | 4.5% of 410,000 active | AID 1259415, 2018; in the data active = activity change below about -60%; inconclusive = no clear call, values can overlap the other calls; inactive = above about -39%; note: % is set by controls: 0 for no effect and ±100 for the full control effect
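Two compound doses tested in HFFs infected with HCMV-luciferase, MOI 1 PFU/cell, 72 h at 37C. Lysate luminescence read with OneGlo; data normalized against buffer-only and 10uM Salinomycin inhibitor controls.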
Pf growth 48h = Primary qHTS for delayed death inhibitors of the malarial parasite plastid, 48 hour incubation. Potency, µM (highest dose often 28.7 µM), inactives show at the top dose activity change, negative = inhibition, usual class: inhibitors. AID 504832, 2011. 5.9% of 310,000 active. P. falciparum luciferase growth in erythrocytes, 48 h; note: potency is the fitted concentration of half-maximal effect; % is set by controls: 0 for no effect and ±100 for the full control effect
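Cell-based growth assay: transgenic P. falciparum expressing firefly luciferase, cultured in red cells within RPMI 1640 containing 0.5% w/v Albumax, 24 mM bicarbonate and gentamycin. A drop in luciferase activity indicates inhibition.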
Pf growth 96h = Primary qHTS for delayed death inhibitors of the malarial parasite plastid, 96 hour incubation | P. falciparum luciferase reporter growth, 96 h | Potency, µM (top dose mostly 28.7 µM), without a hit: at the highest dose activity change, negative = inhibition, hits mostly inhibitors | 6.9% of 320,000 active | AID 504834, 2011; note: potency is the fitted concentration of half-maximal effect; % is set by controls: 0 for no effect and ±100 for the full control effect
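Two parasite generations (96 h, 37 C, 5% CO2) of compound exposure in infected erythrocytes (0.05% parasitemia, 2% hematocrit). Luciferase-reporter P. falciparum; decreased luminescence indicates inhibited growth, aimed at apicoplast-acting delayed death.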
HCV inh = qHTS Assay for Inhibitors of Hepatitis C Virus (HCV); Huh7.5.1 HCVcc-Cre infection, luciferase reporter, 44 h; Potency, µM (top dose mostly 41.8 µM), without a hit: at the top dose activity change, negative = inhibition, hits mostly inhibitors; 3.4% of 340,000 active; note: potency is the fitted concentration of half-maximal effect; % is set by controls: 0 for no effect and ±100 for the full control effect
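Cells seeded at 1,000/well and cultured 4 h, then compounds added followed by HCVcc-Cre virus (~0.5 moi). After 44 h further culture, luciferase substrate was added, plates held 15 min at room temperature, and luminescence read for 15 sec.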
Sm TGR block = qHTS Assay for the Inhibitors of Schistosoma Mansoni Peroxiredoxins; Schistosoma mansoni thioredoxin glutathione reductase (TGR), Q962Y6; purified TGR, DTNB reduction, TNB absorbance 405 nm; Potency, µM (doses to about 114 µM), without a hit: at the top dose activity change, negative = inhibition, most hits filed as inhibitors; 3% of 360,000 active; AID 485364, 2010; note: potency is the fitted concentration of half-maximal effect; % is set by controls: 0 for no effect and ±100 for the full control effect; nearly all actives have a fitted effect of over 60% in size
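TGR 20 nM + NADPH 100 uM (dispensed conc.), cpd preinc 15 min RT; start with NADPH (500 uM addition) then DTNB (15 mM addition). Kinetic TNB absorbance, 405 nm filter. Four-parameter Hill fit across titration.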
The depositor's hits bear a star; ! = not active in a repeat; [ ] = dose if it differs, or a comment. Unless noted, calls come from the whole dose curve; as a rule, active = well fitted curve in the direction sought with a large enough effect; inconclusive = small, poorly fitted or top-dose-only effect, or another doubt; inactive = no such curve, though single readings can be large; an effect the other way counts as inactive or inconclusive.

Screening O=C(c1cc(Cl)c(=O)n(Cc2ccc(Cl)cc2)c1)N1CCOCC1 returned SARS PLP yeast 4%, HCMV antiviral -30, Pf growth 48h -17%, Pf growth 96h 23%, HCV inh 3% and Sm TGR block 19%.
For COc1ccc(Nc2nc3ccccc3c(=O)[nH]2)cc1 the results were SARS PLP yeast 3%, HCMV antiviral 26, Pf growth 48h 2.1µM*, Pf growth 96h 4.7µM*, HCV inh 6% and Sm TGR block -5%.
For CCOC(=O)Nc1ccc2c(c1)N(C(=O)CCN1CCOCC1)c1ccccc1S2 the results were SARS PLP yeast 0%, HCMV antiviral inconclusive, Pf growth 48h 15µM*!, Pf growth 96h inconclusive, HCV inh inconclusive and Sm TGR block -24%.
For C#CC(=O)N(c1cc(OC)ccc1OC)C(C(=O)NC1CCCC1)c1cccs1 (centres undefined) the results were SARS PLP yeast -10%, Pf growth 48h -1%, Pf growth 96h 55% and Sm TGR block inconclusive.
For Cc1cccc(NCN2C(=O)c3ccccc3C2=O)c1 the results were SARS PLP yeast -4%, HCMV antiviral -14, Pf growth 96h inconclusive, HCV inh 16% and Sm TGR block 4%.
For CCC(CC)CN1C(N(C)C)=NC[C@@H]1CC(C)C the results were SARS PLP yeast -1%, HCMV antiviral -2, Pf growth 48h inconclusive, Pf growth 96h 8.3µM*, HCV inh 20% and Sm TGR block -10%.
Screening O=C(/C=C/c1cccc(Cl)c1)NCc1ccccc1 returned SARS PLP yeast -7%, HCMV antiviral inconclusive, Pf growth 48h 0%, Pf growth 96h 19%, HCV inh 6% and Sm TGR block 10%.
COC(=O)c1scc(-c2ccc(C)cc2)c1S(=O)(=O)N1CCN(c2cccc(Cl)c2)CC1 was read as HCMV antiviral -29 and Sm TGR block -8%.
Screening CC(C)[C@H](NC(=O)[C@@H]1CSC2c3ccccc3C(=O)N21)C(=O)NCc1ccco1 (some centres undefined) returned SARS PLP yeast 23%, HCMV antiviral -20, Pf growth 48h -10%, Pf growth 96h 8%, HCV inh -7% and Sm TGR block 45µM*.
`O=[N+]([O-])c1ccc(N2CCOCC2)cc1NC(c1ccccc1)c1ccccc1` gave SARS PLP yeast 12%, HCMV antiviral -20, Pf growth 48h inconclusive, Pf growth 96h 2.1µM*, HCV inh inconclusive and Sm TGR block -3%.
Cc1ccc(CN2CCC(CNC(=O)Nc3c(C)cccc3C)C2)cc1 (centres undefined) was read as HCMV antiviral -5 and Sm TGR block -3%.
`Cc1cccc(N2CCN(S(=O)(=O)c3cc(C(=O)Nc4ccc(Oc5ccccc5)cc4)ccc3F)CC2)c1C` gave HCMV antiviral inconclusive and Sm TGR block 0%.
For Cc1c(F)cccc1NS(=O)(=O)c1ccc(N2CCCC2=O)cc1 the results were HCMV antiviral 4 and HCV inh 1%.
COc1cc(/C=C/C(=O)c2ccc3c(c2)OCCO3)cc(Br)c1OCC(=O)N(C)C was read as SARS PLP yeast -7%, HCMV antiviral -97*, Pf growth 48h inconclusive, Pf growth 96h inconclusive, HCV inh 7.1µM* and Sm TGR block -14%.
Screening O=C1NC2=C(C(=O)CCC2)C(c2ccccc2Cl)N1 (centres undefined) returned SARS PLP yeast 1%, HCMV antiviral 47, Pf growth 48h -20%[0.00184 µM], Pf growth 96h 2.9µM*, HCV inh 11% and Sm TGR block -8%.
`O=C(Nc1cccc(S(=O)(=O)N2CCCCCC2)c1)c1ccc2c(c1)OCO2` gave SARS PLP yeast 13%, HCMV antiviral -62*, Pf growth 48h 9%, Pf growth 96h 20%, HCV inh inconclusive and Sm TGR block 5%.
Cc1cccc(C(=O)NNC(=O)/C=C/C(=O)O)c1 was read as SARS PLP yeast -1%, HCMV antiviral 113, Pf growth 48h 9%, Pf growth 96h 17%, HCV inh 5% and Sm TGR block inconclusive.
`Cc1ccc(/C=C/C(=O)O)cc1S(=O)(=O)Nc1ccc(C(=O)O)cc1` gave SARS PLP yeast 1%, HCMV antiviral 0, Pf growth 48h 2%, Pf growth 96h 21%, HCV inh 7% and Sm TGR block 35µM*.
For COC(=O)c1ccccc1NC(=O)CSc1c2c(nc3ccc(Cl)cc13)CCCC2 the results were HCMV antiviral -11 and Sm TGR block 5%.
For CCCC(O)c1nc2ccccc2n1CCCOc1ccc(Cl)cc1 (centres undefined) the results were HCMV antiviral -76* and Sm TGR block 2%.
Screening CSCCC1NC2(C(=O)Nc3c(C)cc(Cl)cc32)[C@@H]2C(=O)N(C3CCCC3)C(=O)[C@H]12 (some centres undefined) returned SARS PLP yeast -5%, HCMV antiviral -7, Pf growth 48h inconclusive, Pf growth 96h inconclusive, HCV inh inconclusive and Sm TGR block 1%.
Screening Cc1ccc(Cn2ccc(NC(=O)CCSc3nc(-c4ccco4)cc(C(F)(F)F)n3)n2)cc1 returned SARS PLP yeast -3%, HCMV antiviral 35, Pf growth 48h 10µM*, HCV inh 11µM* and Sm TGR block -21%.
`Cc1onc(-c2ccccc2Cl)c1C(=O)N1CCC(C)CC1` gave SARS PLP yeast 0%, HCMV antiviral -37, Pf growth 48h 15%, Pf growth 96h -6%, HCV inh 13% and Sm TGR block 0%.
For CN1CCN(c2ccc(Nc3ccnc4cc(Cl)ccc34)cc2)CC1 the results were SARS PLP yeast 4%, HCMV antiviral -83*, Pf growth 48h 0.026µM*, Pf growth 96h inconclusive, HCV inh inconclusive and Sm TGR block 3%.
For CCN1CCN(c2ccc([N+](=O)[O-])cc2C=C2C(=O)NC(=O)NC2=O)CC1 the results were SARS PLP yeast 18%, HCMV antiviral -14, Pf growth 48h 4%, Pf growth 96h 8%, HCV inh -5% and Sm TGR block 13µM*.
For CCC(CC)C(=O)Nc1cc(-c2cccc(C)c2)nn1-c1ccccc1 the results were HCMV antiviral 21 and Sm TGR block -7%.
